Screens: PubChem, National Center for Advancing Translational Sciences (NCATS)
Rows were chosen to be rich in hits. Some 0.45% of all compounds tested hit in one or more screens of this group.
GAA glycogen mod: GAA glycogen-cleavage inhibition or activation | Potency, µM (series often up to 76.4 µM), usual class: inhibitors | AID 2100 | recombinant GAA, glycogen substrate, Amplex Red glucose oxidase fluorescence | 300,000 compounds, 0.38% hits | P10253;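 also: the screen sought inhibitors and activators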
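qHTS, 1536-well; enzyme 4 nM final; cpd up to 77 uM; substrate bovine liver glycogen 30 ug; 50 mM citrate/phosphate pH 5.0, 0.01% Tween-20; 37 C, 40 min; Amplex Red detection 45 min RT; Hill fit → AC50.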
GAA inhib: alpha-glucosidase (human) inhibition; purified human GAA, 4-MU-alpha-glucoside fluorescence; Potency, µM (doses to about 76.9 µM), usual class: inhibitors; 200,000 compounds, 0.005% hits
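Compounds are titrated up to 77 uM against 4 nM human enzyme. Substrate 4-methylumbelliferyl-alpha-D-pyranoside (400 uM) reacts 20 min at room temperature in pH 5.0 buffer; liberated 4-methylumbelliferone is read at 440 nm.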
Menin-MLL FL inh: displaces fluorescein MLL peptide from human menin | Fluorescence polarization, fluorescein-MLL peptide displacement from menin | FP activity change, % at 61.4 µM | 290,000 tested, under 10 active | AID 1766; active = well fitted curve in the direction sought with a large enough effect in the polarisation, not every such curve was filed as active; inconclusive = small, poorly fitted or top-dose-only effect, or effect the other way, or a change in a side signal; inactive = no such curve, though single readings can be large or run the other way; the % refers to the polarisation
aGlu spleen mod: inhibitors or activators of human alpha-glucosidase in spleen homogenate; Potency, µM (series often up to 79.9 µM), hits mostly inhibitors; human spleen homogenate, 4-MU-alpha-glucoside fluorescence; P10253; 240,000 compounds, 0.006% hits
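Human spleen homogenate (1 ug) with 4-methylumbelliferyl-alpha-D-glucopyranoside (1 mM final) in 50 mM citrate/phosphate pH 5.0, 0.01% Tween-20; 40 min at 37 C. Stopped at pH 10; 4-MU fluorescence Ex 365/Em 440 nm; AC50 by Hill fit.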
CXXC DNA block: MLL CXXC-DNA interaction inhibition. Potency, µM (top dose mostly 115 µM), most hits filed as inhibitors. MLL-CXXC / FITC-HOXA9 DNA fluorescence polarization. 290,000 compounds, 0.037% hits. Q03164. AID 2662; active = well fitted inhibition curve with a large enough effect in the polarisation, with a control signal flat, not every such curve was filed as active; inconclusive = small, poorly fitted or top-dose-only effect, or effect the other way, or a change in a side signal; inactive = no such curve, though single readings can be large or run the other way; the % refers to the polarisation
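Purified MLL-CXXC (added from a 7 uM solution) was preincubated 5 min at ambient with pinned compounds in 50 mM Tris-HCl pH 7.5, 50 mM NaCl, 1 mM DTT, 0.05% BSA. Fluorescein-labeled HOX-A9 DNA (50 nM solution) followed, 30 min, then polarization read.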
Menin-MLL TR inh: inhibitors of human menin-MLL interaction, mutant MLL peptide; O00255; Menin + Texas Red MLL mutant peptide, fluorescence polarization; Potency, µM (doses to about 61.6 µM), usual class: inhibitors; 270,000 compounds, 0.23% hits; active = well fitted inhibition curve with a large enough effect in the polarisation, with a control signal flat, not every such curve was filed as active; inconclusive = small, poorly fitted or top-dose-only effect, or effect the other way, or a change in a side signal; inactive = no such curve, though single readings can be large or run the other way; the % refers to the polarisation
Target sequence (O00255 whole entry, looked up): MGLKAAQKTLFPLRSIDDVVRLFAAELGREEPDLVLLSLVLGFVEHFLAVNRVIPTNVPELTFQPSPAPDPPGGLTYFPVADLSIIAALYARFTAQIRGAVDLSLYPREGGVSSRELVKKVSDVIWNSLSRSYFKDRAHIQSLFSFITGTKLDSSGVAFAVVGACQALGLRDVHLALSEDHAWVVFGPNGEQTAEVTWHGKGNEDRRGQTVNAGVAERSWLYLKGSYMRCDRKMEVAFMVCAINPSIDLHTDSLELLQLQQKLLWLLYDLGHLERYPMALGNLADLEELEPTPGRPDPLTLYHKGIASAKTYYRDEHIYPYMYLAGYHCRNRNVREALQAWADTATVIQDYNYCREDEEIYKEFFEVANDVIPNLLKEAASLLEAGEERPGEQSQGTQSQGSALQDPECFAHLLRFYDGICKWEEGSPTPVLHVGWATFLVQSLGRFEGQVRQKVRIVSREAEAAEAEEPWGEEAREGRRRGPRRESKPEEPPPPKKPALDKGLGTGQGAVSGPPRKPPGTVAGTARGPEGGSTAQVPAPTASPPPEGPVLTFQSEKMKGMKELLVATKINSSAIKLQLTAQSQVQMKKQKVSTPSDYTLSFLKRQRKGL
Each line names hits and unclear results; the compound was inactive in the other large screens. Unless noted, calls follow the shape of the dose curve; as a rule, active = well fitted curve in the direction sought with a large enough effect; inconclusive = small, poorly fitted or top-dose-only effect, or another doubt; inactive = no such curve, though single readings can be large; an effect the other way counts as inactive or inconclusive.

C(=N\Nc1nc2ccccc2s1)/c1cccs1	GAA glycogen mod inconclusive, Menin-MLL TR inh inconclusive
CCn1c(SCC(=O)c2ccc(O)c(O)c2)nnc1-c1ccccc1	GAA glycogen mod 7.9µM, GAA inhib inconclusive
CC(=O)NNc1nc2ccccc2s1	GAA glycogen mod 8.9µM (no result: Menin-MLL TR inh)
C=CCOc1ccc(CNc2ccc3[nH]c(=O)[nH]c3c2)cc1OC	GAA glycogen mod inconclusive
NC(=O)SCC(=O)Nc1cccc(Cl)c1	Menin-MLL TR inh 22µM
COC1=CC(C)C2CC3OC(=O)CC4C(C)=C(OC)C(=O)C([C@]2(C)C1=O)[C@]34C (stereo not given in full)	none (no result: GAA glycogen mod, GAA inhib, CXXC DNA block)
COC(=O)C1=C(C(=O)OC)[C@@H]2N(C)c3ccc(OC)cc3[C@@]23C[C@@H](C(=O)OC)N(S(=O)(=O)c2ccc(C#N)cc2)C3=N1	none (no result: GAA glycogen mod, GAA inhib, CXXC DNA block)
C=CCn1c(SCC(=O)c2ccc(O)c(O)c2)nnc1-c1ccccc1OC	GAA glycogen mod 18µM
O=C(CCCn1c(SCC(=O)c2ccc(O)c(O)c2)nc2ccccc2c1=O)NCC1CCCO1 (stereo not given)	GAA glycogen mod 5.6µM, Menin-MLL TR inh inconclusive
O=C(CCc1nnc2n(Cc3ccccc3Cl)c(=O)c3ccccc3n12)Nc1ccc(F)cc1	none (no result: GAA inhib, Menin-MLL FL inh, aGlu spleen mod, CXXC DNA block, Menin-MLL TR inh)
COc1ccc2c(CNC3CCCCCC3)c(C(=O)O)n(Cc3ccc(C)cc3)c2c1	none (no result: GAA inhib, Menin-MLL FL inh, aGlu spleen mod, CXXC DNA block, Menin-MLL TR inh)
COc1ccc(CCNC(=O)CCCCn2c(=O)c3ccccc3n(Cc3cc(C)ccc3C)c2=O)cc1OC	none (no result: GAA inhib, Menin-MLL FL inh, aGlu spleen mod, CXXC DNA block, Menin-MLL TR inh)
CN(C)CCCN(C(=O)c1ccc([N+](=O)[O-])o1)c1nc2cc3c(cc2s1)OCO3	none (no result: GAA inhib, aGlu spleen mod)
O=C(CN1CC(=O)Oc2ccccc21)OCC(=O)c1cccc(Br)c1	GAA glycogen mod 8.8µM
COc1cc(CNc2ccc3[nH]c(=O)[nH]c3c2)cc(Br)c1OCC(=O)NC(C)(C)C	GAA glycogen mod 14µM
CCOc1cc(CNc2ccc(N(C)C)cc2)cc(Br)c1OCC(=O)NC(C)(C)C	GAA glycogen mod 20µM, GAA inhib inconclusive, Menin-MLL TR inh inconclusive
NNC(=O)c1nn(-c2ccc(Cl)cc2)cc1O	GAA glycogen mod 28µM, CXXC DNA block inconclusive (no result: Menin-MLL TR inh)
COC(=O)c1c(C)nn(-c2ccc(F)c(Cl)c2)c1-c1cc(C)on1	GAA inhib inconclusive (no result: Menin-MLL TR inh)
CCn1c(C)c(/C=N/Nc2nc3ccccc3s2)c2ccccc21	GAA glycogen mod 25µM, Menin-MLL TR inh inconclusive
C=CCOc1cccc(CNc2ccc3[nH]c(=O)[nH]c3c2)c1	GAA glycogen mod 28µM
COc1cc(CNc2ccc3[nH]c(=O)[nH]c3c2)ccc1OCc1ccccc1F	GAA glycogen mod 5.6µM (no result: GAA inhib, aGlu spleen mod)
COc1ccc2nc(NNC(=O)COc3ccccc3)sc2c1	GAA glycogen mod 5µM
O=C(CN1CC(=O)Oc2ccccc21)OCC(=O)c1ccccc1	GAA glycogen mod inconclusive
COc1ccccc1-c1cc(C(=O)Nc2cc(Cl)ccc2O)no1	none (no result: GAA inhib, Menin-MLL FL inh, aGlu spleen mod, CXXC DNA block, Menin-MLL TR inh)
CCn1c(SCC(=O)c2ccc(O)c(O)c2)nnc1-c1ccccc1OC	GAA glycogen mod 25µM
COc1cc(CNc2ccc3[nH]c(=O)[nH]c3c2)ccc1OCc1ccc(F)cc1	Menin-MLL TR inh inconclusive (no result: GAA inhib, aGlu spleen mod)
O=C(CCCn1c(SCC(=O)NC2CCCCC2)nc2ccccc2c1=O)NCC1CCCO1 (stereo not given)	none
Nc1nonc1N/N=C/c1c(O)ccc2ccccc12	GAA glycogen mod 9.9µM, GAA inhib inconclusive, Menin-MLL TR inh inconclusive
COc1ccccc1-c1nnc(SCC(=O)c2ccc(Cl)cc2)n1-c1ccccc1	none (no result: GAA inhib, Menin-MLL FL inh, aGlu spleen mod, CXXC DNA block, Menin-MLL TR inh)
COc1ccccc1-c1cc(C(=O)Nc2ccc(F)cc2F)no1	Menin-MLL TR inh 11µM
CCCCn1c(SCC(=O)c2ccc(O)c(O)c2)nc2ccsc2c1=O	GAA glycogen mod 28µM, Menin-MLL TR inh inconclusive
NC(=O)SCC(=O)Nc1ccc(Cl)cc1	GAA inhib inconclusive
Cn1cnnc1SCC(=O)c1ccc(O)c(O)c1	GAA glycogen mod 6.3µM
C=CCn1c(SCC(=O)c2ccc(O)c(O)c2)nnc1-c1cccnc1	GAA glycogen mod inconclusive (no result: GAA inhib, Menin-MLL TR inh)
O=C(O)C1Nc2c(Cl)cc(Cl)cc2C2C=CCC12 (stereo not given)	Menin-MLL FL inh inconclusive (no result: GAA inhib, aGlu spleen mod)
